# Assay outcomes as filed in PubChem BioAssay.
# MOR-DOR inv ag – mu-delta opioid heterodimer inverse agonism; P35372+P41143; cell-based MOR-DOR heterodimer luminescence; inhibition, % at 9.3 µM; actives 0.21% (n = 340,000); in the data active = inhibition above about 22%, passing the limit was not always enough;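 note: 0% = cells with DMSO and 100% = wells without cells with DMSO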
# Target sequence (P35372 whole entry, looked up): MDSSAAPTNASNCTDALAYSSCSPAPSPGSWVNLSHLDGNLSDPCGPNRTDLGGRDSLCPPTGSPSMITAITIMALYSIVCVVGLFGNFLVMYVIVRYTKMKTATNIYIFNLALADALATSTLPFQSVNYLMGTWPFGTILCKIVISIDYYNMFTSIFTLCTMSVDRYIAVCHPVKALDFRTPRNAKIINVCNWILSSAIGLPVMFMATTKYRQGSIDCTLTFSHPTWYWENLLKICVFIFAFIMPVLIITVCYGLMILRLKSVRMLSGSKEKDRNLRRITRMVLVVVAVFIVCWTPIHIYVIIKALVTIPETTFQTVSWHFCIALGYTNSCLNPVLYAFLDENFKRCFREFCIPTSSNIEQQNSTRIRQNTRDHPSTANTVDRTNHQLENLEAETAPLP
# Target sequence (P41143 whole entry, looked up): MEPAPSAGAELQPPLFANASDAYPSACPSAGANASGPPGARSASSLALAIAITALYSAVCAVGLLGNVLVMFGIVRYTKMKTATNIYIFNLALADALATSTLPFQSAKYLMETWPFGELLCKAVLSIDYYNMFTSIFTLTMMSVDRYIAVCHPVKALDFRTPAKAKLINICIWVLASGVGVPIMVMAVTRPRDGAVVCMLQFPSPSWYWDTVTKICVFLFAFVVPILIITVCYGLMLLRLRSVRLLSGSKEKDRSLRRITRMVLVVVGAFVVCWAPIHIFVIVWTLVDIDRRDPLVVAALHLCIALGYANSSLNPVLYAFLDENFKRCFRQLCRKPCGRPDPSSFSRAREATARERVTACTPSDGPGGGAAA
# HTR5A ag – counter-screen for OPRM1-OPRD1 agonists: human HTR5A agonism | actives 0.61% (n = 340,000) | HTR5A agonist assay, luminescence, cell-based | activation, % at 9.3 µM | P47898; in the data active = activation mostly above about 9.5%, no sharp cut-off; inactive = mostly below about 7.6%;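 note: 0% = cells with vehicle only and 100% = reference agonist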
# MOR-DOR ag-1 – agonists of human mu-delta opioid receptor heterodimerization | P35372+P41143 | cells, OPRM1-OPRD1 heterodimerization, luminescence | activation, % at 9.3 µM | actives 0.3% (n = 340,000);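 note: 0% = vehicle-treated cells and 100% = reference agonist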
# HTR5A inv ctr – counter-screen for OPRM1-OPRD1 inverse agonists: human HTR5A inverse agonism | P47898 | HTR5A cell line, luminescence | inhibition, % at 9.3 µM | actives 0.083% (n = 340,000) | AID 504634; in the data active = inhibition mostly above about 23%, no sharp cut-off; inactive = mostly below about 18%;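 note: 0% = cells with DMSO and 100% = no-cell wells with DMSO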
# MOR-DOR ag-2 – promotes OPRM1-OPRD1 heterodimerization in HTR5A counter-screen | shares compounds with HTR5A ag | actives 13% (n = 800) | activation, % at 9.3 µM | U2OS counter-screen cells, complementation luminescence, 3 h
# HTR5A ag conf – HTR5A (human) agonism, confirmation. shares compounds with HTR5A ag. HTR5A agonist cell assay, luminescence. activation, % at 9.3 µM. actives 17% (n = 800). AID 504915; in the data active = activation above about 17%;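 note: 0% = cells with vehicle only and 100% = full reference agonist response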
# Numbers without * were called inactive; x = not tested or not shown; ! = not confirmed by another sample. Only some compounds are listed: those with a hit (about 1.1% of all), similar ones and a draw of the others. Cut-off read from the data, not from the text of the source, unless noted: active = activation above about 18%; inactive = the rest.
SMILES,MOR-DOR inv ag,HTR5A ag,MOR-DOR ag-1,HTR5A inv ctr,MOR-DOR ag-2,HTR5A ag conf
O=C(N/N=C/c1cc([N+](=O)[O-])ccc1Cl)c1cc(-c2ccccc2)nc2ccccc12,1.2,15.9*,-0.2,-10.7,8.3,3.4
CCOC(=O)/C(C#N)=C/Nc1ccccc1OC,-4.7,16.7*,0.8,0.4,4.2,-2.0
COc1cc(NC(=O)COc2ccccc2[N+](=O)[O-])ccc1NC(=O)c1cccs1,-49.5,15.6*,9.3,-42.5,7.1,9.1
COc1cccc(-c2sc3ccccc3c2-c2ccc(OCCN3CCCC3)cc2)c1,-52.6,16.4*,9.8,-54.0,1.7,18.6*
COc1ccccc1NCC(=O)N/N=C(\C)c1ccc(Br)s1,6.9,45.8*,-1.3,-102.7,6.0,35.5*
CC(=O)CCc1ccc(OCCCOc2cccc3cccnc23)cc1,-10.6,22.9*,2.1,-19.3,0.8,13.3
CC(C)(C)NC(=O)NC(=O)COC(=O)CNC(=O)c1cccc(F)c1,1.1,14.7*,-0.2,-0.7,56.1*,25.6*
CCOC(=O)C1=CN(Cc2cccc(-c3ccc(Cl)nc3)c2)S(=O)(=O)N(C)C1C (stereo not given),8.8,0.2,-1.8,-1.3,x,x
CSc1ccccc1NC(=O)c1csc(C)c1,13.5,1.1,-4.1,-5.9,x,x
O=C(CN1C(=O)CSc2ncccc21)NCCN1CCOCC1,4.2,16.1*,-0.8,-47.9,0.3,1.2
CCOC(=O)C1CCN(S(=O)(=O)CCNC(=O)c2ccc(F)cc2)CC1,9.1,0.8,-1.4,-6.6,x,x
Cc1c(Cl)cccc1NC(=S)NC(=O)c1cncc(Br)c1,-16.9,-3.9,3.4,36.4,x,x
O=C(NNC(=S)Nc1ccccc1)c1cccc(Br)c1,24.3,17.6*,-4.3,-45.5,-0.6,3.7
O=[N+]([O-])c1ccc2c(c1)nc(CO)n2Cc1ccccc1,1.7,-1.8,-0.4,6.8,x,x
O=c1[nH]c(C2CCN(S(=O)(=O)Cc3ccccc3)CC2)nc2c1nnn2Cc1cccc(Cl)c1,-13.2,14.5*,1.6,-43.1,1.3,0.8
CCOc1ccc(C(=O)NCC(=O)OCCCC(=O)c2ccc(F)cc2)cc1OCC,8.3,2.4,-2.1,-6.1,x,x
CC(C)(C)NC(=O)NC(=O)COC(=O)c1cccc(F)c1,-23.4,-1.6,3.3,4.3,x,x
Cc1ccc(-n2nc3c(c2NC(=O)C(C)C)CS(=O)(=O)C3)c(C)c1,14.2,-2.7,-3.0,10.5,x,x
CCC(=O)c1ccccc1OCC(=O)Nc1c(C)cccc1C,0.4,16.2*,-0.1,11.7,1.1,-5.6
Cc1[nH]n(-c2ccccc2)c(=O)c1C=NCCc1ccccc1,11.9,2.2,-2.3,-0.6,x,x
C=CCN(c1ccccc1Cl)S(=O)(=O)c1cccc(C(=O)OCC(=O)N(C)C2CCS(=O)(=O)C2)c1 (stereo not given),1.1,-5.4,-0.2,17.9,x,x
O=c1[nH]c2ccccc2cc1-c1nnn(-c2ccccc2)n1,9.2,20.7*,-1.7,-38.4,59.5*,-2.3
COc1cc(C(=O)NCC(c2ccco2)N2CCOCC2)cc(OC)c1OC (stereo not given),-2.5,2.4,0.4,19.7,x,x
CC(C)(c1ccccc1)c1ccc(OCCN2CCOCC2)cc1,-4.2,14.4*,0.9,-53.5,127.5*,1.1
CCn1c2ccccc2c(=O)c2ccccc21,3.3,2.5,-0.7,12.5,x,x
SMILES,MOR-DOR inv ag,HTR5A ag,MOR-DOR ag-1,HTR5A inv ctr,MOR-DOR ag-2,HTR5A ag conf
COc1ccc(CCNS(=O)(=O)c2ccc(OC)c(OC)c2)cc1OC,6.5,17.2*,-1.3,-47.7,1.9,-3.4
O=C(Nc1ccccc1Cl)NC1(C(=O)NCCCN2CCOCC2)CCCCC1,8.2,-1.2,-1.4,-45.9,x,x
COc1ccc(OC)c(-c2csc(NC(=O)Cn3[nH]c(=O)c4ccccc4c3=O)n2)c1,-10.8,31.1*,2.3,-80.0,2.9,5.9
O=C(N/N=C/c1cccnc1)c1ccc2c(c1)OCCO2,-1.1,-0.4,0.2,1.1,x,x
O=C(O)c1cc(-c2ccco2)nc2ccc(Br)cc12,-12.7,18.3*!,2.5,-47.2,41.8*,3.5
O=C(CCC(=O)N(CC(=O)NC1CCCCC1)CC1CCCO1)Nc1nccs1 (stereo not given),6.2,-3.4,-1.1,8.8,x,x
CCCOc1ccc(NC(=O)CCC(=O)NC(C)c2ccccc2)cc1 (stereo not given),7.1,5.4,-1.4,-15.1,x,x
O=C(COc1ccc(-c2nnco2)cc1)Nc1cc([N+](=O)[O-])ccc1F,5.2,-3.1,-1.0,12.2,x,x
COc1cccc(-c2sc3ccccc3c2-c2ccc(OCCN3CCCCC3)cc2)c1,-37.4,17.0*,6.9,-75.1,9.6,6.4
COc1ccc(C(=O)Cc2ccc(OC)c(OC)c2)c(OC)c1,-17.1,18.9*,2.9,-44.0,4.3,4.8
CCc1ccc(Nc2nnc(SCC(=O)NC(=O)c3cccn3C)s2)cc1,-66.2,14.6*,13.4,-34.9,-0.3,-0.7
COc1ccc2c(c1)/C(=N/OC(=O)c1cccs1)CCC2,-25.8,21.6*,3.6,-116.9,3.5,31.2*
C[C@@H](NC(=O)c1nc[nH]c1C(=O)NCC(=O)OCc1ccccc1)c1ccccc1,-3.5,23.9*,0.6,-64.4,3.1,2.4
Nc1ccc(C(=O)N/N=C/c2cccc(Oc3ccccc3)c2)cc1,13.6,22.8*,-2.4,-83.6,-0.1,27.5*
Cc1c(NC(=O)Oc2ccccc2)sc(=S)n1C,27.5,15.1*,-6.0,-34.0,0.2,42.8*
O=S(=O)(c1ccc(S(=O)(=O)N2CCCN(Cc3ccccc3)C2)cc1)N1CCCCCC1,11.5,15.0*,-2.2,-4.4,0.4,3.2
Cc1nc2cc(NC(=O)N3c4ccccc4CC3C)ccc2n1C (stereo not given),14.1,22.4*,-2.5,-57.9,0.9,24.4*
NC(=O)c1c(NC(=O)CSc2nnc(Cc3ccccc3)n2Cc2ccco2)sc2c1CCC2,-1.0,3.1,0.2,-10.8,x,x
CCCn1c(N)c(C(=O)CN(C)CC(=O)Nc2ccccc2C(F)(F)F)c(=O)[nH]c1=O,14.9,6.4,-3.7,-16.2,x,x
O=C(O)c1ccc2nc(-c3ccco3)c(-c3ccco3)nc2c1,-18.8,-0.4,4.0,5.6,x,x
O=C(NCC1CCN(Cc2ccccc2F)CC1)Nc1ccccc1F,2.0,-0.5,-0.4,2.0,x,x
COc1cccc(CN(C)CCCn2cnc(C(=O)Nc3ccc(C)c(C)c3)n2)c1,-5.4,3.9,1.1,-14.7,x,x
NC1=NC(c2ccccc2)CC(=O)N1 (stereo not given),12.6,2.2,-2.9,-8.6,x,x
O=C(NC1CCC(O)CC1)C1CCN(S(=O)(=O)c2c(Cl)cccc2Cl)CC1 (stereo not given),10.1,-0.6,-2.6,13.6,x,x
